# Assay outcomes as filed in PubChem.
# Most compounds without a hit are left out; they make up all but 8.2% or so of the library.
# KB-3-1 tox = kills parental KB-3-1 adenocarcinoma cells. KB-3-1 viability, CellTiter-Glo ATP luminescence, 72 h. Potency, µM (highest dose often 46.1 µM), usual class: cytotoxic. hit rate 1.4% among 400,000; further: on the % scale 0 is the no-effect control and ±100 the full control effect; nearly all actives have a fitted effect of over 60% in size
#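 Screening of KB-3-1 cells (DMEM, 10% FBS, phenol-red free) ran from lowest to highest compound concentration; after 72 h at 37 °C viability was read luminescently and curves fitted.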
# MCF10A rereplic = DNA re-replication induction in MCF 10a cells. MCF 10A DNA re-replication, Hoechst nuclear intensity, 48 h. Potency, µM (top dose mostly 46.1 µM), inactives show at the top dose activity, positive = re-replication, actives largely listed as activators. hit rate 2.9% among 350,000. AID 624296; further: % of control where 0% means no effect; nearly all actives have a fitted effect of over 50% in size
# SW480 rerep = induces DNA re-replication in SW480 colon adenocarcinoma cells. SW480 DNA re-replication, Hoechst DNA content imaging, 48 h. Potency, µM (top dose mostly 46.1 µM), for inactives: at the top dose re-replication activation, usual class: activators. hit rate 1.8% among 340,000. AID 624297; further: % of control where 0% means no effect; nearly all actives have a fitted effect of over 55% in size
#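 Per well, 250 cells were exposed to pinned compound for 48 hr. Nuclear DNA was visualised with Hoechst (40 min, 37 C) and total object intensity recorded by fluorescence scanning.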
# ELG1 DNA repair = blocks ELG1-dependent DNA repair in HEK293T cells. AID 504467. Potency, µM (top dose mostly 46.1 µM), for the others: at the highest dose activity change, negative = inhibition, most hits filed as inhibitors. hit rate 2.3% among 330,000. HEK293T ELG1-luciferase reporter, luminescence, 16 h; DNA damage induced by 5-fluorouridine; further: on the % scale 0 is the no-effect control and ±100 the full control effect; nearly all actives have a fitted effect of over 55% in size
#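 Reporter activity after DNA damage by 5-fluorouridine is monitored. Compound-treated cells incubate 16 hr at 37 °C, then ONE-Glo is added for 30 min before luminescence reading.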
# KB-V1 cytotox = kills drug-selected multidrug resistant KB-V1 cells; AID 1347076; Potency, µM (top dose mostly 46.1 µM), most hits filed as cytotoxic; hit rate 3.4% among 400,000; KB-V1 MDR cells viability, CellTiter-Glo, 72 h; further: on the % scale 0 is the no-effect control and ±100 the full control effect; nearly all actives have a fitted effect of over 60% in size
#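 Potencies derive from concentration-effect curves fitted to normalized luminescence (CellTiter-Glo) of KB-V1 cells treated for 72 h at 37 degrees C in phenol-red-free DMEM containing 10% FBS.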
# Starred values were filed as active, the others as inactive; i = inactive; ? = inconclusive; nt = no result shown; ! = not active in a repeat; [ ] = remark or other dose. The call rests on the fitted dose curve; in most records, active means well fitted curve in the direction sought with a large enough effect; inconclusive means small, poorly fitted or top-dose-only effect, or another doubt; inactive means no such curve, though single readings can be large; an effect the other way counts as inactive or inconclusive. Potency means the concentration at half of the fitted maximal effect.
SMILES,KB-3-1 tox,MCF10A rereplic,SW480 rerep,ELG1 DNA repair,KB-V1 cytotox
CCCOc1cccc(C2C(C(=O)c3ccc(C)o3)=C(O)C(=O)N2CCN2CCOCC2)c1 (stereo not drawn),i,9.9%,-10.1%,-4.2%,i
COc1ccc(OCc2cc(C(=O)NC(C)Cc3cccnc3)no2)c(Cl)c1 (stereo not drawn),i,9.4%,8.2µM*,11.1%,?
CC1CCCCC1NC(=O)c1ccc(-n2cncn2)cc1 (stereo not drawn),i,-2.6%,-11.9%,3.9%,i
CCCCCCCCN1C(=O)[C@H](CC(=O)N2CCOCC2)C[C@@]2(C(=O)OC)CCCCC=C12,i,nt,nt,nt,i
Cn1c(=O)oc2cc(S(=O)(=O)NCCC(=O)NCCc3ccc(Cl)cc3)ccc21,16.4µM*,3.7%,7.2%,-11.1%,i
O=C(Nc1cccc2ncccc12)c1cc([N+](=O)[O-])ccc1Cl,18.4µM*,?,?,?,?
Cc1ccc(S(=O)(=O)N(C)C)cc1NC(=S)NC(=O)C12CC3CC(CC(C3)C1)C2,3.26µM*,16.0%,-3.7%,7.7%,?
Cc1ccc(C(=O)/C=C/c2ccccc2)o1,?,?,5.4%,?,?
C#CCn1c(S(=O)(=O)Cc2ccccc2Cl)nc(-c2ccccc2)c1-c1ccccc1,i,7.4%,-3.9%,1.3%,i
Nc1[nH]n(-c2ccccc2)c(=O)c1N=Nc1ccc2c(c1)OCO2,?,26.0%,1.5%,?,i
COc1cccc(OCCn2cc(C(=O)c3ccco3)c3ccccc32)c1,i,18.3%,-3.2%,?,20.6µM*
O=C(c1cccs1)N(Cc1cc2ccccc2[nH]c1=O)c1ccccc1,?,-69.9%,0.5%,-3.4%,5.17µM*
O=C(NCc1ccccc1)/C(=C\c1ccc(F)cc1)NC(=O)c1ccco1,i,nt,nt,nt,i
CCC1(c2ccc(Cl)cc2)NC(=O)N(Cc2ccc(C(=O)OC)cc2)C1=O (stereo not drawn),i,0.9%,0.3%,20.6µM*,?
O=C(NC1CCCCCC1)c1cc(S(=O)(=O)N2CCCCC2)ccc1N1CCOCC1,i,0.2%,-14.8%,-7.9%,i
COc1ccc(CCNC(=O)CSc2nnc(-c3ccc(F)cc3)c3ccccc23)cc1OC,i,8.9%,12.0%,?,7.31µM*
Cc1ccc(C)c(-c2cc(C(=O)Nc3sc(C)c(C)c3C(N)=O)c3ccccc3n2)c1,?,?,22.1%,18.4µM*,4.11µM*
CCOc1ccc(CC(=O)Nc2c(C(=O)c3ccccc3)oc3ccc(Cl)cc23)cc1OCC,i,nt,nt,nt,i
Cc1cc(Cl)ccc1NC(=O)C(=O)NCc1ccco1,i,nt,nt,nt,i
O=C1N(Cc2ccc(F)cc2Cl)c2ccccc2C12OCCCO2,?,23.5%,4.5%,27.8%,18.4µM*
CCOC(=O)c1cccc(NC(=O)C(C)n2c(C)c3cnn(-c4ccccc4)c(=O)c3c2C)c1 (stereo not drawn),i,nt,nt,nt,i
CCOC(=O)c1cccc(NC(=O)C2(S(=O)(=O)c3ccc(C)cc3)CC2)c1,i,-0.1%,-8.1%,-2.8%,18.4µM*!
CCc1ccc(NC(=O)c2sc3nc(C)c(Cl)c(C)c3c2NC(=O)c2ccccc2)cc1,i,nt,nt,nt,i
COCCCN(C(C)=O)c1nc(-c2ccc(OC)cc2)cs1,11.6µM*,?,?,-20.0%,7.31µM*
CC(C)Cc1cc(C(=O)Nc2sc3c(c2C#N)CCCC3)no1,i,19.4%,-1.6%,21.2%,i
SMILES,KB-3-1 tox,MCF10A rereplic,SW480 rerep,ELG1 DNA repair,KB-V1 cytotox
CCCn1c2ccccc2c2nnc(SCCN3CCOCC3)nc21,i,-2.2%,-0.6%,?,i
COc1cccc(/C=N/NC(=O)COc2cccc3cccnc23)c1O,?,?,13µM*,?,i
COc1ccc(-c2nc3ccc(C)cn3c2NCc2ccccc2)cc1SC1CCCCC1,i,18.4µM*,2.8%[9.22 µM],?,i
CC1=NN(C(=O)COc2ccccc2C)C(O)(c2ccc(Cl)cc2)C1 (stereo not drawn),i,25.5%,-84.8%,-10.2%,13µM*
COc1cc(NC(=O)CN2C(=O)COc3ccccc32)cc(OC)c1,i,-21.9%,2.1%[1.84 µM],nt,i
CN(C(=O)C1CCCN1S(=O)(=O)c1ccc(Cl)cc1)c1ccccc1 (stereo not drawn),i,15.5%,-10.2%,15.3%,i
c1ccc(CNCCCNCCCCNCCCNCc2ccccc2)cc1,?,6.51µM*,?,nt,?
COc1cccc(NC(=O)Nc2nnc(Cc3ccccc3F)s2)c1,i,14.6µM*,5.3%,-1.1%,?
CCOc1cc(C(=O)Nc2ccc3c(c2)OCO3)ccc1OC(F)F,i,-1.8%,-10.7%,?,20.6µM*
Cc1ccc(NC(=O)NC2(C(=O)NCc3ccccc3)CCCCC2)cc1,i,7.1%,-7.2%,4.9%,i
COc1ccc(S(=O)(=O)N2CCCCC2)cc1NC(=O)Cc1ccsc1,nt,?,5.4%,-10.0%,nt
O=C(Nc1cccc(Cl)c1)C1CCCN(S(=O)(=O)c2ccc(F)cc2)C1 (stereo not drawn),?,27.6%,10.1%,?,6.51µM*
Cc1ccc(NC(=O)c2cccc(-n3cnnn3)c2)cc1Cl,i,?,0.651µM*,-6.1%,i
CN(c1ccccc1)S(=O)(=O)c1ccc(C(=O)Nc2nnc(-c3ccco3)o2)cc1,?,2.7%,20.6µM*,16.4µM*,?
O=C(CN1C(=O)NC2(CCCCCC2)C1=O)Nc1ccc(Br)cc1Br,i,1.4%,2.6%,-10.5%,i
CCN1CCN(C(=O)C2CCC(CNS(=O)(=O)c3ccccc3)CC2)CC1 (stereo not drawn),i,4.3%,-10.3%,5.8%,i
COCCCNc1nccn2ccnc12,i,nt,nt,nt,i
CCOC(=O)C1(C)CCN1C(=O)Cc1ccc(OC)cc1 (stereo not drawn),i,nt,nt,nt,i
C=CCN=c1scc(-c2ccc(F)cc2)n1/N=C/c1ccccn1,?,?,3.9%,?,i
CCOc1ccc(NC(=O)CC2C(=O)N(C)C(=S)N2Cc2ccco2)cc1 (stereo not drawn),i,-1.2%,-239.2%,1.4%,i
CCN(C(=O)Cn1nnc2sc3c(c2c1=O)CCC(C(C)(C)C)C3)c1cccc(C)c1 (stereo not drawn),i,nt,nt,nt,i
COc1ccc(OC)c(C2=NOC(C(=O)Nc3cccnc3)C2)c1 (stereo not drawn),i,-8.4%,-1.7%,-9.6%,23.1µM*
CC1(C(=O)NS(=O)(=O)c2ccccc2Cl)CCN1C(=O)CC1CCCC1 (stereo not drawn),i,nt,nt,nt,i
CC(=O)C1=NN(c2ccccc2)C2(S1)S/C(=C\c1ccccc1)C(=O)N2c1ccccc1 (stereo not drawn),i,?,5.17µM*,-4.8%,i
Cc1ccc2[nH]c3c(N4CCN(Cc5ccc6c(c5)OCO6)CC4)ncnc3c2c1,nt,nt,nt,23.1µM*,nt
